Bioassay records as filed in PubChem.
The list is not random: actives were taken first. Their share in the collection is about 3.4%.
MITF primary: inhibitors of human MITF; AlphaScreen MITF homodimerization, bead proximity signal; inhibition, % at 2.6 µM; 650,000 compounds, 0.91% hits; in the data active = inhibition above about 50%;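 note: 0% = vehicle wells with protein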
GPR151 ag: activates the human receptor GPR151; Q8TDV0; PathHunter beta-arrestin GPR151 cells, luminescence; activation, % at 11.2 µM; 650,000 compounds, 1% hits; AID 1508602; in the data active = activation above about 4.9%;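 note: 0% = median of compound wells and 100% = cells with positive control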
Target sequence (Q8TDV0 whole entry, looked up): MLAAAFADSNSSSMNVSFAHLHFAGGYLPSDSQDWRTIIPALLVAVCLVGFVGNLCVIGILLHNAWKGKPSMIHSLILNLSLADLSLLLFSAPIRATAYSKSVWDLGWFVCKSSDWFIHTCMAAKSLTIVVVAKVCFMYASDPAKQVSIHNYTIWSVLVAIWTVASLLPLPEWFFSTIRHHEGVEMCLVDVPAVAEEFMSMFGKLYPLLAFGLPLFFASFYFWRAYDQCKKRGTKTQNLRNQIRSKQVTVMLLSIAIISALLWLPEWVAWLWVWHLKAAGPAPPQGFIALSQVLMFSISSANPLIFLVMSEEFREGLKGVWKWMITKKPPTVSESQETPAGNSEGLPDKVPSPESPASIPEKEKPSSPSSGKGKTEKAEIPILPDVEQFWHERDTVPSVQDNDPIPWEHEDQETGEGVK
TEAD-YAP block: TEAD-YAP interaction inhibition; inhibition, % at 9.12 µM; HEK-TIYL cells, TEAD-Gal4/YAP UAS-luciferase luminescence; 640,000 compounds, 1.4% hits; AID 1259422; in the data active = inhibition above about 32%;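 note: 0% = median of test compound wells and 100% = reference inhibitor wells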
FBW7 activator: human FBW7 E3 ligase activation, primary screen. AlphaScreen FBW7–phospho-cyclin E peptide binding, activator screen. AID 1259310. normalized activity (activation), % at 26.1 µM. 650,000 compounds, 0.13% hits; in the data active = normalized activity above about 1.9%;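 note: purified mutant Fbw7 with reduced substrate affinity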
MITF confirm: human MITF inhibition, confirmation | inhibition, % at 2.6 µM | shares compounds with MITF primary | AlphaScreen MITF homodimerization, biotin/His-MITF beads | 4,700 compounds, 16% hits;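 active = inhibition above a cutoff derived from the DMSO control wells, cut at about 28% in these data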;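 note: 0% = MITF dimer wells with DMSO only; inhibitors lower the bead chemiluminescence by keeping MITF from dimerizing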
AS interf DR: counter-screen: compounds optically interfering with AlphaScreen; AlphaScreen optical interference counterscreen, cell-free; AID 1259373; shares compounds with MITF primary; IC50, µM; 480 compounds, 6% hits; call rule not given here
AlphaScreen intf2: AlphaScreen optical interference, counter-screen. 4,700 compounds, 7.6% hits. inhibition, % at 2.6 µM. LysRS AlphaScreen counterscreen, signal interference, triplicate. AID 1259376. shares compounds with MITF primary;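 active = inhibition above a cutoff derived from the DMSO control wells, cut at about 30% in these data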
Active calls of the source: *; x = no result given; ! = not confirmed by another sample.

SMILES	MITF primary	GPR151 ag	TEAD-YAP block	FBW7 activator	MITF confirm	AlphaScreen intf2	others
CCOc1ccccc1NC(=O)c1ccc(F)c(S(=O)(=O)N(Cc2ccc(C(=O)OC)cc2)Cc2ccc(OC)c(OC)c2)c1	-1	1	3	0	x	x
Cc1ccc(COc2ccc(/C=N/N=C3\NC(=O)C(CC(=O)O)S3)cc2)cc1 (stereo not given)	53*	0	-15	0	35*	12	AS interf DR=>6.5
COc1ccc2c(c1)OC/C(=C\c1cccs1)C2=O	10	-1	-45	0	x	x
COc1cc(OC)c(OC)cc1CN1CCC(N2CC(C)OC(C)C2)CC1 (stereo not given)	89*	0	9	0	-8	-6
COc1cc(CN2CCN(C3CCCC(C)C3)CC2)cc(OC)c1O (stereo not given)	74*	0	6	0	9	26
CCCN1CCC(N2CCN(S(=O)(=O)c3ccccc3[N+](=O)[O-])CC2)CC1	84*	-2	3	0	12	12
COc1cc(C2C(C(=O)OC(C)C)=C(C)NC3=C2C(=O)CC(c2ccccc2)C3)ccc1OCc1ccccc1 (stereo not given)	64*	0	5	0	10	17
Cc1nc2sccn2c1CN1CCCC(N2CCC(CO)CC2)C1 (stereo not given)	-2	1	1	0	x	x
COc1cc(CN2CCN(C/C=C/c3ccccc3)CC2)ccc1O	52*	-1	3	0	0	3
Cn1cc(-c2nc(Nc3ccc(-n4cnc(N5CCOCC5)n4)cc3)ncc2Br)cn1	57*	0	4	0	67*	3	AS interf DR=>6.5
FC(F)(F)c1ccccc1CN1CCC(N2CCCC2)CC1	57*	1	0	0	7	13
COc1ccc(CN2CCN(C3CC4CCC3C4)CC2)cc1OC (stereo not given)	63*	0	14	0	-16	0
CC(=O)c1cccc(NC(=O)Cn2ccc([N+](=O)[O-])n2)c1	14	0	9	0	x	x
COCCNC(=O)CCC1CCN(C(=O)CCOc2ccccc2)CC1	-13	-1	-4	0	x	x
O=c1ccc(-c2ccc3cnc(Nc4ccc(-n5cnc(N6CCOCC6)n5)cc4)nc3c2)c[nH]1	60*	-1	-13	1	5	-2
COc1cccc(CN2CCN(Cc3cccnc3)CC2)c1OC	76*	-1	7	0	5	11
Cc1cccc(NC(=S)NC(=O)c2cccc(Br)c2)n1	14	0	-26	0	x	x
COc1ccccc1CN1CCN(Cc2ccco2)CC1	77*	0	-6	0	0	12
O=C1N[C@H](Cc2ccccc2)C(=O)N2CCN(C(=O)NC3CCCCC3)C[C@H]12	74*	-1	3	-1	71*	-9	AS interf DR=>6.5
CCC(C)(C)NC(=O)CN(C(=O)CCC(=O)Nc1nccs1)c1ccccc1C	-10	1	-10	0	x	x
O=C(CSc1nnnn1-c1ccc(F)cc1)NCCc1ccccc1	20	-1	7	0	x	x
O=C(Cn1c(=O)c(C(F)(F)F)nc2ccccc21)N1CCCCCC1	-2	1	-12	0	x	x
Nc1nc(Cl)cc(NCCN2CCOCC2)n1	10	2	9	0	x	x
Cc1[nH]c(=O)[nH]c1C(=O)CCCCC(=O)OCC(=O)Nc1ccccc1C#N	113*	0	15	-1	99*	76*
O=C(Nc1ccc(S(=O)(=O)NC2CCCCC2)cc1)c1ccc([N+](=O)[O-])cc1Cl	0	1	-10	0	x	x
SMILES	MITF primary	GPR151 ag	TEAD-YAP block	FBW7 activator	MITF confirm	AlphaScreen intf2	others
Cc1ccccc1CNC(=O)CN(C)c1nnc(N2CCCC2=O)s1	11	0	-5	1	x	x
CCOc1ccc(-c2csc(/C(C#N)=C/Nc3ccc(Br)cn3)n2)cc1	-4	0	9	0	x	x
COc1cccc(CN2CCCC(C(=O)N3CCCCC3)C2)c1 (stereo not given)	69*	-1	9	0	-13	-3
COc1ccccc1CN1CCN(S(=O)(=O)c2ccccc2[N+](=O)[O-])CC1	48	0	-4	0	x	x
Clc1ccc(OCCCN2CCNCC2)c(Br)c1	39	0	-2	0	x	x
COc1cc(NS(=O)(=O)c2ccc(F)cc2C)cc(OC)c1	0	1	3	0	x	x
O=c1[nH]cnc2cccc(Cl)c12	10	-1	16	0	x	x
CCc1ccc(OCC(=O)NNC2CC(=O)N(c3ccc(OC)c(Cl)c3)C2=O)cc1 (stereo not given)	-7	0	-3	0	x	x
CC1(C2CC2)NC(=O)N(CC(=O)Nc2ccc(S(=O)(=O)N3CCCCC3)cc2)C1=O (stereo not given)	62*	-1	0	1	5	11
Cc1cc(C)c2[nH]c(C(=O)N3CCCC(N4CCC(CO)CC4)C3)c(C)c2c1 (stereo not given)	4	1	5	0	x	x
CCCc1nc2ccccc2c(NC(=O)CN(C)CCc2ccc(OC)c(OC)c2)c1CC	70*	3	7	0	7	-1
CN(C)c1ccc(NC(=O)CSc2ncccc2C(=O)O)cc1	64*	1	32	0	75*	22	AS interf DR=>6.5
Cc1cc(C)c(C)c(S(=O)(=O)N2CCN(CC(O)COCc3ccco3)CC2)c1C (stereo not given)	51*	-1	-3	0	7	12
CCCCC/C=C/C=C1/C(=O)C=C[C@@H]1C/C=C\CCCC(=O)NCCCCCNC(=O)CCCCC1SC[C@@H]2NC(=O)N[C@H]12 (stereo not given in full)	124*	-1	x	x	124*	101*
COc1cc(/C=C/C(=O)OCC(=O)Nc2ccc([N+](=O)[O-])cc2C#N)ccc1O	72*	-1	10	1	1	5
COc1ccc(/C=N/NC(=O)c2cc(-c3cccn3C)n[nH]2)cc1OC	78*	-1	6	2.1*	-6	17
COc1cc(/C=C2\N=C(c3ccc(C)cc3)OC2=O)ccc1OCc1ccccc1Cl	-1	-1	-6	0	x	x
CS(=O)(=O)c1cccc(-c2ccnc(Nc3ccc(-n4cnc(N5CCC(O)CC5)n4)cc3)n2)c1	4	-1	42*	0	x	x
O=C(N/N=C/c1ccccn1)C1=NNC(=O)C1CCO (stereo not given)	65*	0	-6	-1	31*	96*
C=CCN1C(=O)/C(=C/c2cc(Br)c(OCC)c(OCC)c2)C(=O)NC1=S	-10	-1	5	0	x	x
COc1ccc2cc(/C=N/Nc3ccc(S(=O)(=O)O)cc3)ccc2c1	66*	0	3	0	19	-2
